CYP2C19 inh: human CYP2C19 inhibition. CYP2C19 Supersomes, luciferin-H EGE luminescence, 30 min. inhibition, % at 5 µM. actives 21% (n = 96,000). AID 778;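 active = CYP2C19 inhibition above a set limit at 5 µM in the primary screen, cut at about 50% in these data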;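 also: plate controls were negative control wells for no effect and 2.5 mM tranylcypromine positive control for full effect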
CYP2C9 act: CYP2C9 (human) activation | P11712 | recombinant CYP2C9, luciferin-H conversion, luminescence; stronger effect = higher value; factor 1 = untreated enzyme, 0 = blocked | activation factor at 5 µM | actives 1.4% (n = 96,000) | AID 1024;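 active = activation factor of 2 or more for CYP2C9 at a 5 µM dose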;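 also: 0 = sulfaphenazole-blocked wells and 1 = vehicle-only wells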
Target sequence (P11712 whole entry, looked up): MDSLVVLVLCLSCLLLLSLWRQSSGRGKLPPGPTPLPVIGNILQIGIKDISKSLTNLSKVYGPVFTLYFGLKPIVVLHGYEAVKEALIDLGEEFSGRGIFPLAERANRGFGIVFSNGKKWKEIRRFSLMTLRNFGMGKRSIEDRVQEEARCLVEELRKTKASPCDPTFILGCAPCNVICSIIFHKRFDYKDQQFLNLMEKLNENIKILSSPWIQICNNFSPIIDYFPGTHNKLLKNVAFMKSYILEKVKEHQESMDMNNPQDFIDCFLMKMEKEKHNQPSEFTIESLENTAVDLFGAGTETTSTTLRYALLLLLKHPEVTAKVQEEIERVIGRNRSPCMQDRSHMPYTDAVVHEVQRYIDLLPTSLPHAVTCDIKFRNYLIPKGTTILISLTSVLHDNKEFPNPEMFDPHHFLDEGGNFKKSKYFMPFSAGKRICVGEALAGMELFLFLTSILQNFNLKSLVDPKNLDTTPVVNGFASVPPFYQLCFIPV
CYP2C19 act: activators of human cytochrome P450 2C19; recombinant CYP2C19, luciferin-H EGE luminescence; stronger effect = higher value; 0 = fully inhibited enzyme, 1 = untreated enzyme; AID 1025; activation factor at 5 µM; P33261; 96,000 tested, under 10 active;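 active = activation factor of at least 2 at 5 µM in the primary screen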;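 also: 0 = wells with 2.5 mM tranylcypromine and 1 = vehicle-only wells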
CYP2C9 inhib: blocks human cytochrome P450 2C9; actives 20% (n = 96,000); inhibition, % at 5 µM; AID 777; CYP2C9 Supersomes, luciferin-H conversion, luminescence; P11712;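 active = blocking of liver enzyme CYP2C9 beyond about 50% at 5 µM, limit read from the data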
* hit, by the source's call. Most compounds without a hit are left out; they make up all but 31% or so of the library.

SMILES	CYP2C19 inh	CYP2C9 act	CYP2C19 act	CYP2C9 inhib
CCSc1nc2ccccc2n1CC(=O)OC	-6	1.2	1.1	-21
COc1ccc(-c2nc(N)nc(C)c2Oc2ccccc2Br)c(O)c1	85*	0.1	0.1	94*
Nc1cc(OC(=O)c2cccs2)nn1S(=O)(=O)c1ccc(F)cc1	40	0.1	0.6	93*
CCC(=O)N1Cc2ccccc2-c2ccccc2C1=O	27	0.9	0.7	8
COc1ccc(C(=O)COC(=O)[C@H](C)Nc2ccc(C(F)(F)F)cc2[N+](=O)[O-])cc1	29	0.2	0.7	75*
Cc1ccsc1-c1nc(CSCC(=O)N2CCN(c3ccccc3)CC2)c(C)o1	63*	0.8	0.4	24
NS(=O)(=O)c1ccc(CCNc2ncnc3sccc23)cc1	83*	0.6	0.2	42
CO/N=C/c1ccc(Sc2ccc(C)cc2)c([N+](=O)[O-])c1	-2	0.9	1	10
CCC1Oc2ccc(C)cc2N(CC(=O)NCc2cccc(OC)c2)C1=O (stereo not given)	94*	0.9	0.1	14
CCOc1ccc(N(CC(=O)Nc2ccc(F)c(F)c2)S(=O)(=O)c2c(C)noc2C)cc1	-6	0.9	1.1	8
Fc1ccccc1N1CCN(C(c2ccccn2)c2nnnn2C2CCCCC2)CC1 (stereo not given)	80*	0.2	0.2	77*
O=C(c1ccc(CS(=O)(=O)c2ccc(Br)cc2)o1)N1CCN(C2CCCCC2)CC1	-4	0.2	1	78*
O=C1CC(C(=O)Nc2ccc(C(=O)N3CCOCC3)cc2)C2(CCCCC2)O1 (stereo not given)	2	1.1	1	-7
Cc1ccc(CSc2nc3sc(C)c(C)c3c(=O)n2Cc2ccco2)cc1	35	0.5	0.6	49
Cc1ccc(SCc2noc(C(=O)NC(C)C)c2C(=O)O)cc1C	11	0.2	0.9	80*
COc1nc(Nc2ccc3c(c2)OCO3)nc(OC)n1	49	0.3	0.5	68*
CCOC(=O)CC(/C(C)=N\O)c1ccccc1 (stereo not given)	51*	1	0.5	-4
O=C(NC1CCCCC1)C(c1ccc(Cl)cc1)N1CCC2(CC1)OCCO2 (stereo not given)	23	0.9	0.8	9
Cc1cc(C)nc(SCC(=O)O)n1	-8	1.2	1.1	-19
CC(C)(C)C1CCc2c(sc(NC(=O)C3CCCO3)c2C(N)=O)C1 (stereo not given)	-8	0.9	1.1	10
COc1ccc(N2CCN(c3oc(-c4ccccc4OC)nc3C#N)CC2)cc1	19	1	0.8	1
CSCc1c(C(=O)NC2CCCc3ccccc32)oc2ccccc12 (stereo not given)	-15	0.4	1.2	55*
O=C(Cc1ccccc1)Nc1cc(C(=O)c2ccccc2)ccc1N1CCOCC1	69*	0.1	0.3	90*
COc1ccc(S(=O)(=O)c2ccc(OC)cc2)cc1	99*	1.3	0	-34
CC(=O)COc1ccccc1OC(=O)c1ccco1	-12	1.2	1.1	-18
SMILES	CYP2C19 inh	CYP2C9 act	CYP2C19 act	CYP2C9 inhib
O=C(Cn1ncc2c(=O)oc3ccccc3c21)NC1CC1	4	0.9	1	11
Cc1ccc2c(c1)C(C)(C)[C@]1(C)NC(=O)CCN21	25	0.8	0.8	21
CCCCOCCCNC(=O)COc1ccccc1	30	0.9	0.7	6
O=C1CSC(c2ccccn2)N1Cc1cn2ccccc2n1 (stereo not given)	20	1.1	0.8	-11
O=C(Nc1nc2ccccc2[nH]1)c1ccccc1F	95*	0.2	0	81*
Cc1ccc2c(c1)OC(=O)CC2c1ccccc1 (stereo not given)	68*	0.5	0.3	47
Cc1cc2c(cc(C(=O)OC(C(=O)NCc3ccco3)C(C)C)n2C)o1 (stereo not given)	66*	0.5	0.3	47
O=C(/C=C/c1ccccc1)N/C(=C/c1ccccc1)C(=O)N1CCCCC1	-12	0.9	1.1	14
C=CCn1c(COc2ccccc2F)nnc1SCC(=O)Nc1cc2oc3ccccc3c2cc1OC	21	0.6	0.8	42
CCOC(=O)Cc1csc(NC(=O)COc2ccccc2)n1	28	0.5	0.7	55*
CCOC(=O)c1c(C)c(C(=O)NC2CCCCCC2)c(C)n1C	-4	1.6	1	-60
O=C(OCC(=O)N1CCCC1)c1ccccc1OCc1ccccc1	12	0.9	0.9	11
C=CCn1c(SCC(=O)NCc2ccc3c(c2)OCO3)nnc1C1COc2ccccc2O1 (stereo not given)	65*	0.5	0.4	53*
CCOC(=O)c1ccc(NC(=O)c2c(C)[nH]c(C(=O)OCC)c2C)cc1	-1	0.7	1	33
Cn1c(-n2c(CCCN3C(=O)c4ccccc4C3=O)nc3ccccc3c2=O)nc2ccccc21	46	0.4	0.5	64*
Cc1ccc(-c2cc(C)nc3nc(N)nn23)cc1	1	1.2	1	-23
CS(=O)CSc1nc2c(cc1C#N)CCCC2 (stereo not given)	12	0.9	0.9	5
Cc1ccc(C)c(S(=O)(=O)Nc2ccc3scnc3c2)c1	100*	0.3	0	66*
C/C(=N\NC(=O)c1ccccc1)c1ccc(N2CCOCC2)cc1	27	0.7	0.7	26
CC(=O)Nc1sc2c(c1CN1CCN(c3ccc(F)cc3)CC1)CCCC2	86*	0.7	0.1	30
COC(=O)[C@H](C)NC(=O)NCc1ccco1	-5	1	1	-4
CCC(COC(=O)Nc1cccc(C)c1)NC(=O)OCC(C)C (stereo not given)	93*	0.4	0.1	55*
O=C(c1ccc(Cl)cc1)c1coc2ccc(O)cc12	9	0.9	0.9	11
CC(C)CCCC(C)NS(=O)(=O)Cc1ccccc1 (stereo not given)	55*	0.1	0.5	92*
Cc1csc(SCC(=O)c2c(N)n(C)c(=O)n(C)c2=O)n1	9	1	0.9	4
SMILES	CYP2C19 inh	CYP2C9 act	CYP2C19 act	CYP2C9 inhib
COc1cc2c(cc1OC)C(C)N(C(=O)CCN1C(=O)C3C4C=CC(C4)C3C1=O)CC2 (stereo not given)	-4	1	1	-2
O=C(COc1cccc(OC(F)F)c1)Nc1ccc(SC(F)F)cc1	81*	1.1	0.2	-5
Cc1ccc(-n2ncc3c(=O)n(CC(=O)Nc4cccc(Cl)c4)cnc32)cc1C	3	0.9	1	12
CCN(CCNS(=O)(=O)c1ccc2[nH]c(=O)sc2c1)c1ccccc1	100*	0.8	0	24
O=C(c1ccccc1F)N1CCN=C1SCc1cccnc1	82*	0.5	0.2	50
Cc1nc(N(C)C)c2sc(=S)n(C)c2n1	31	0.8	0.7	24
O=C(CCSc1ccccc1)NCCN1CCOCC1	49	1	0.5	-2
Cc1nn(C(C)C(=O)N2CCc3ccccc32)c(C)c1[N+](=O)[O-] (stereo not given)	55*	0.3	0.4	68*
COc1ccc2cc(S(=O)(=O)N3CCCCC3)ccc2c1S(=O)(=O)N1CCCCC1	25	0.5	0.8	52*
COc1ccccc1C1=NOC(COC(=O)c2ccc3ccccc3n2)C1 (stereo not given)	35	2.2*	0.7	-121
O=C(/C=N/O)NCCCn1ccnc1	5	1	0.9	4
Cc1ccc(C(=O)OC2CCS(=O)(=O)c3sccc32)cc1 (stereo not given)	35	0.8	0.7	23
Cc1ccc2c(C)nc(NC3=NCN(Cc4ccccc4)CN3)nc2c1	-4	1.1	1	-8
C=CCn1c(SCC(=O)Nc2ncc(Cc3cc(C(F)(F)F)ccc3Cl)s2)nnc1-c1ccncc1	38	0.8	0.6	21
